# Source: PubChem BioAssay (NCI)
# Compounds without any hit were thinned out: in the full panel of roughly 83,000, 20% have a hit.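 Treatment: one concentration, 48 hours, 96-well format. Scoring: percent growth, with anything below 10 considered active.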 Values without a mark were called inactive. The source made the active and inactive calls.
# Tested on: MDA-MB-468 breast
# Assay: NCI-60 one-dose screen, 48 h (100 = growth as untreated, 0 = no growth, -100 = all killed)
# Conditions: 10 µM unless noted
row,Compound,growth
1,CC[C@]1(O)CC2CN(CCc3c([nH]c4ccccc34)C(C(=O)OC)(c3cc4c(cc3OC)N(C=O)[C@H]3[C@@](O)(C(=O)OC)[C@H](OC(C)=O)[C@]5(CC)[C@@H]6C[C@@H]6CN6CC[C@]43[C@@H]65)C2)C1 (some centres undefined),22.9%
2,OC(CNC1CCCCC1)Cn1c2ccc(I)cc2c2cc(I)ccc21 (centres undefined),67.4%
3,Cn1cc(-c2noc(-c3cn(C)c4ncc(Br)cc34)n2)c2cc(Cl)ccc21,82.3%
4,O=C(Nc1ccc2cc3ccc(NC(=O)NC4CCCCC4)cc3nc2c1)NC1CCCCC1,105%
5,Nc1cc(F)ccc1[N+](=O)[O-],100%
6,CN(C)c1ccc(C2CC(c3ccccc3)=NN2/C=C2\SC(=O)NC2=O)cc1 (centres undefined),100%
7,COC1OCC(O)C(O)C1O (centres undefined),100%
8,Cc1n(Cc2ccc3ccccc3c2)c(Cl)c(Cl)[n+]1Cc1ccc2ccccc2c1,-19.5% (active)
9,Cc1ccc(-n2c(/C=C3\C(=O)Nc4ccccc43)ccc2CO)cc1,45.1%
10,CCCCCCCCCCSC(=N)N (tested in a mixture with another compound),-9.42% (active)
11,O=C(Nc1ccc(N=Cc2c(O)[nH]c3ccccc23)cc1)Nc1ccc(S(=O)(=O)Nc2ncccn2)cc1,116%
12,COc1ccc(CN2C(=O)OC(C)(COC(C)=O)C2=O)cc1 (centres undefined),92.9%
13,CC(C)(O)CCl,103%
14,COc1cc(-c2cc(C(=O)Nc3nc4ccccc4s3)nc3cc(-c4ccccc4)nn23)cc(OC)c1OC,59.6%
